From PubChem BioAssay
Calls of active or inactive are those of the source.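 Rule for the calls, unless noted: active = compounds lowering colon cancer cell viability after pretreatment blocking the GSK3B kinase; inactive = the rest.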

Tests used:
[1] = Wnt pathway potentiators raising nuclear beta-catenin – imaging, WNT3A-conditioned medium, mouse C2C12, NPC library, primary screen (AID 1117326; in the data active = nuclear beta-catenin stimulation mostly above about 4.2%, no sharp cut-off; inactive = mostly below about 10%; note: reference of the scale not given here); settings: stronger effect = higher value
[2] = stimulators of insulin release from INS-1E, primary screen, cell-based, 5 mM glucose, NPC library (AID 1117329;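 active = compound raises insulin release from rat beta cells at 5 mM glucose, no numeric limit stated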; note: reference of the scale not given here); settings: rat INS-1E insulin secretion, at 10 µM, stronger effect = higher value
[3] = growth inhibition of GSK3B-pretreated HCT116 cells – cell-based, CellTiter-Glo, 0.2 to 20 µM (AID 1117336); settings: HCT116 viability after GSK3B inhibitor, at 20 µM, stronger effect = higher value
[4] = inhibition of endothelial tube formation, primary screen, imaging, VEGF stimulated, CD31 staining, tube area, NPC library (AID 1117340;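 active = compound that reduces growth-factor-driven endothelial tube area in a mixed cell culture, no cutoff stated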); settings: VEGF-stimulated ADSC/ECFC co-culture, at 10 µM, stronger effect = higher value
[5] = GLP1 release stimulators, primary, NCI-H716, NPC library (AID 1117341;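 active = compound raises GLP1 secretion from the human gut endocrine cells, with no numeric limit stated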; note: reference of the scale not given here); settings: NCI-H716 cells, at 10 µM, stronger effect = higher value
[6] = HCT116 colon cancer cell growth inhibition, primary screen, CellTiter-Glo luminescence, NPC library (AID 1117342;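 active = compounds that lower survival of HCT116 colon cancer cells in the luminescence readout, no numeric limit stated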); settings: at 20 µM (top of the series)
[7] = reduced SW480 viability measured with CellTiter-Glo, NPC library, primary (AID 1117343;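 active = compounds that lower viability of the colon cancer cells in the luminescence readout, with no numeric limit stated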); settings: CellTiter-Glo luminescence; at 20 µM (top of the series)
[8] = NPC library primary testing for decreased DLD-1 cell viability via CellTiter-Glo (AID 1117346;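 active = compounds that lower survival of DLD-1 colon cancer cells in the luminescence readout, no cutoff given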); settings: DLD-1 viability, CellTiter-Glo luminescence; at 20 µM (top of the series)

Compound | nuclear beta-catenin stimulation ([1]; at 10 µM) | nuclear beta-catenin stimulation ([1]; stimulation, at 2 µM) [%] | insulin secretion stimulation [2] | viability decrease [3] | tube area decrease [4] | GLP1 secretion stimulation [5] | inhibition of viability [6] | viability decrease (inhibition) [7] | viability decrease (inhibition) [8]
C/C(=C(/OCCOc1ccc(Cl)cc1)c1ccc(Cl)cc1Cl)n1ccnc1 | 3.9% (inactive) | 1.3 | -0.7% (inactive) | 102% (active) | 109% (active) | 4.1% (inactive) | 102% (active) | 143% (active) | 105% (active)
CCN1CCN(c2cc(-c3ccc(F)cc3)c3c(n2)CCCCCC3)CC1 | 0.2% (inactive) | -3.3 | 1.9% (inactive) | 104% (active) | 24% (inactive) | 11.2% (inactive) | 113% (active) | 132% (active) | 102% (active)
CCCc1ccc(C(=O)O)cc1 | -2% (inactive) | 2.4 | 0.6% (inactive) | -19.9% (inactive) | 0.8% (inactive) | 1.1% (inactive) | 7.9% (inactive) | 12.9% (inactive) | 11.8% (inactive)
CC(C)CCC[C@@H](C)[C@H]1CC[C@H]2[C@@H]3CC[C@H]4C[C@@H](O)CC[C@]4(C)[C@@H]3CC[C@]12C | 0% (inactive) | 0.5 | 1.1% (inactive) | 1.6% (inactive) | -1.6% (inactive) | -1.9% (inactive) | -2.8% (inactive) | -7.2% (inactive) | -8.7% (inactive)
CCCCC(O)/C=C(C)/C=C/C=C/C(=O)N1CCCC1=O (centres undefined) | -1% (inactive) | -0.4 | 0.3% (inactive) | 1.6% (inactive) | 17.5% (inactive) | 1.3% (inactive) | 37.5% (inactive) | 59.3% (active) | -19.2% (inactive)
OCc1ccc(Cl)cc1Cl | 2.2% (inactive) | 0.6 | -2% (inactive) | 1.6% (inactive) | 13.7% (inactive) | -5% (inactive) | -2.7% (inactive) | 26.9% (inactive) | 13.2% (inactive)
CC(CC(C#N)(c1ccccc1)C(C)C)N(C)C (centres undefined) | 2.7% (inactive) | 0.9 | 3.4% (inactive) | -53.4% (inactive) | 1.3% (inactive) | 0.5% (inactive) | -4.77% (inactive) | 14.5% (inactive) | -20% (inactive)
CCCCN=C(N)N=C(N)N | 2.9% (inactive) | 0.9 | -1.1% (inactive) | -10.8% (inactive) | 3.5% (inactive) | 2.1% (inactive) | 3.4% (inactive) | 54.5% (active) | -0.2% (inactive)
O=C(CO)[C@@H](O)[C@H](O)[C@@H](O)C(=O)O | -2.6% (inactive) | -0.9 | 0.7% (inactive) | -2.4% (inactive) | -0.1% (inactive) | -5.4% (inactive) | 2.2% (inactive) | 0.3% (inactive) | -3.1% (inactive)
CC(=O)SC[C@@H](Cc1ccccc1)C(=O)NCC(=O)OCc1ccccc1 | -0.9% (inactive) | 0.5 | -1.4% (inactive) | -9.8% (inactive) | 18.9% (inactive) | -4.5% (inactive) | -2% (inactive) | -6.1% (active) | -5.9% (inactive)
N[C@@H](CSSC[C@H](N)C(=O)O)C(=O)O | 1.1% (inactive) | 3.2 | -2.2% (inactive) | 0.8% (inactive) | -4% (inactive) | 3.6% (inactive) | -21.6% (inactive) | 38.7% (inactive) | 8.45% (inactive)
NC[C@H]1O[C@H](O[C@@H]2[C@@H](O)[C@@H](O[C@H]3O[C@H](CO)[C@@H](O)[C@H](N)[C@@H]3O)[C@H](N)C[C@@H]2N)[C@H](O)[C@@H](O)[C@H]1O | -1.2% (inactive) | -0.6 | -0.8% (inactive) | -36.2% (inactive) | -10.7% (inactive) | -0.1% (inactive) | -13.3% (inactive) | -2.1% (inactive) | -23.8% (inactive)
CO/N=C(/C(=O)N[C@@H]1C(=O)N2C(C(=O)[O-])=C(C[n+]3ccn4ncccc43)CS[C@H]12)c1nsc(N)n1 | 2% (inactive) | -1 | 3.45% (inactive) | 16.4% (inactive) | -10.7% (inactive) | -1.2% (inactive) | -21.9% (inactive) | -3.8% (inactive) | -6.6% (inactive)
O=C(O)CCCC[P+](c1ccccc1)(c1ccccc1)c1ccccc1 | -2.3% (inactive) | -0.2 | 3.5% (inactive) | -11% (inactive) | 7.8% (inactive) | 2.8% (inactive) | -8.2% (inactive) | -3.6% (inactive) | 2.9% (inactive)
O=C1C(c2[nH]c3ccc(S(=O)(=O)O)cc3c2O)=Nc2ccc(S(=O)(=O)O)cc21 | -1.7% (inactive) | -0.3 | 5.5% (inactive) | 23.1% (inactive) | -3.9% (inactive) | 3% (inactive) | 11.5% (inactive) | 13.9% (inactive) | 7% (inactive)
CN1CCN(CCC(=O)N2c3ccccc3Sc3ccc(C(F)(F)F)cc32)CC1 | 2.3% (inactive) | 2.1 | 16.1% (inactive) | 72.7% (active) | 19.7% (inactive) | 11.5% (inactive) | 60% (active) | 117% (active) | 57.8% (active)
O=C1[C@@H]2[C@H]3CC[C@H](C3)[C@@H]2C(=O)N1CCCCN1CCN(c2ncccn2)CC1 | 10% (inactive) | 34.2 | 3.2% (inactive) | -0.8% (inactive) | 0.8% (inactive) | 1.5% (inactive) | 45.5% (inactive) | 12.8% (inactive) | 1.2% (inactive)
CN(C)C(=S)SC(=S)N(C)C | 31.6% (inactive) | 11.3 | -0.3% (inactive) | -6.55% (inactive) | -36.6% (inactive) | 4.1% (inactive) | 11.5% (inactive) | 35.3% (inactive) | 0.2% (inactive)
CC(C)Cc1ccc(CC(=O)O)cc1 | -0.7% (inactive) | -0.2 | 0.2% (inactive) | -11.5% (inactive) | -13.7% (inactive) | -1.8% (inactive) | -3.5% (inactive) | 4.2% (inactive) | -8% (inactive)
COc1cc(C=C2CCC/C(=C\c3ccc(O)c(OC)c3)C2=O)ccc1O | 118% (active) | 4.1 | 11.1% (inactive) | 99.1% (active) | 106% (active) | -3% (inactive) | 99.5% (active) | 103% (active) | 101% (active)
CCc1oc2ccccc2c1C(=O)c1cc(I)c(O)c(I)c1 | 4.9% (inactive) | 0.4 | -1.6% (inactive) | 98.7% (active) | 108% (active) | -3.6% (inactive) | 99% (active) | 101% (active) | 102% (active)
COc1cc2[nH]c(=O)[nH]c(=O)c2cc1OC | 0.1% (inactive) | 1.1 | -1.8% (inactive) | 6.35% (inactive) | -8.3% (inactive) | 3.1% (inactive) | -1.4% (inactive) | 47.6% (inactive) | 0.05% (inactive)
CC(=O)O[C@@H]1C(=O)O[C@@H]2[C@H]1OC(=O)[C@@H]2OC(C)=O | 0.6% (inactive) | -1.1 | 2.4% (inactive) | 19.5% (inactive) | -1% (inactive) | -3.4% (inactive) | 22.9% (inactive) | 18.7% (inactive) | 4.6% (inactive)
NNC(=O)CP(=O)(c1ccccc1)c1ccccc1 | 1.5% (inactive) | 0.6 | -2% (inactive) | -2.45% (inactive) | 34.3% (inactive) | 1.1% (inactive) | -12.6% (inactive) | 10% (inactive) | 7.2% (inactive)
CCOc1ncc(F)c(=O)[nH]1 | -1% (inactive) | -1.1 | 2.9% (inactive) | 0.7% (inactive) | 0.1% (inactive) | 2.1% (inactive) | 2.4% (inactive) | 3% (inactive) | -4.2% (inactive)
CC(C)c1cc2c(cc1S(=O)(=O)O)[C@@]1(C)CCC[C@@](C)(C(=O)O)[C@@H]1CC2 | -1% (inactive) | -3.3 | 1.4% (inactive) | 3.3% (inactive) | -20.8% (inactive) | -1.8% (inactive) | 5.2% (inactive) | -5.2% (inactive) | 11.9% (inactive)
